This note sets out measurements from PubChem BioAssay (NCI).

This is part of a sample that, as a whole, favours compounds with a hit. Of some 79,000 tested, about 15% had one in any assay. A number with no mark means an inactive call. Calls of active or inactive are those of the source. Cut-off read from the data, not from the text of the source: active = growth inhibition above about 70%; inactive = the rest.

The assay can be described thus: NCI Yeast Anticancer Drug Screen. Data for the bub3 strain (AID 167). The note with it: S. cerevisiae bub3 mutant strain, at 50.0 µM, hits give high values. In outline:
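Part of a panel of yeast mutants defective in DNA damage repair or cell cycle regulation. Each strain is grown with compound, and inhibition is calculated relative to solvent-treated cultures.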
For `Cc1cc(=O)n(-c2ccccc2)c(=O)n1-c1nc2ccccc2[nH]1`, the growth inhibition was -4.35%.
As to `C=CCc1cc(C(=O)C(=O)c2cc(CC=C)c(OC(C)=O)c(OC)c2)cc(OC)c1OC(C)=O`, the growth inhibition was -5.85%.
To `Clc1ccc2c(c1)Cc1ccccc1-2` belongs 51.6%; to `CC(=O)c1cccc(NC(=O)/C(=N\NC(=S)NN)C2C(=O)Nc3ccccc3S2=O)c1` (stereo unspecified), -1.8%.
Then `COC(=O)CCN(CCC(=O)OC)C1CC1`, with 3.75%; and `CCOC(=O)/C(C#N)=C/NCC1CC1`, with -33.2%.
To `O=c1[nH]c(=O)n(C2CC(O)C(CO)O2)cc1C#Cc1ccc(C(F)(F)F)cc1` (stereo unspecified) belongs 19.2%; to `Cc1ccc(C2(c3ccccc3)c3ccccc3C(=O)N2c2ccccc2)cc1` (stereo unspecified), 97.2% (active).
On to `Cc1ccc2c(c1)C(c1ccccc1)(c1ccccc1)OC2=O`, for which the growth inhibition was 11.4%.
Then `COc1ccc(C2S/C(=C\c3cccc([N+](=O)[O-])c3)C(=O)N2NC(=O)Cc2ccccc2)cc1` (stereo unspecified), with 36%; and `CSC(=O)/C=C1\SS/C(=C\C(=O)SC)S1`, with -11.2%; and `CCCCCCCCCCCCCCCCCC(=O)N/N=C/c1ccccc1OC`, with -2.05%.
To `N=c1c2ncn(C3OC(COP(=O)(O)O)C(O)C3O)c2ncn1O` (stereo unspecified) belongs -9.6%; to `CCOc1ccc(NC(=O)CCc2nnc(SC)o2)cc1`, 29.1%; to `COc1ccc(N(C)C(=S)c2ccccc2)cc1`, 0.45%.
For the compound `COc1ccc(C(=O)c2ccccc2)c(OC(=O)Nc2ccc(Cl)cc2)c1`, the growth inhibition is 12.6%.
